Screening results from PubChem.
A selection: hits, their analogues and other compounds. The true share with any hit is near 19%.
ELG1 repair inh: qHTS screen for small molecules that inhibit ELG1-dependent DNA repair in human embryonic kidney (HEK293T) cells expressing luciferase-tagged ELG1 | HEK293T ELG1-luciferase reporter, luminescence, 16 h; DNA damage induced by 5-fluorouridine | hit rate 2.3% among 330,000 | Potency, µM (series often up to 46.1 µM), hits mostly inhibitors; also: nearly all actives have a fitted effect of over 55% in size
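Quantitative HTS, concentration-response format. 2,000 cells/well co-treated with 5-fluorouridine and compound, 16 hr in 5% CO2 at 37 °C; ONE-Glo luminescence read after 30 min.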
HT1080 IDH1KD tx: qHTS for induction of synthetic lethality in tumor cells producing 2HG: qHTS for the HT-1080-IDH1KD cell line; HT-1080 IDH1 knockdown viability, ATP luminescence, 48 h; Potency, µM (series often up to 46.1 µM), usual class: cytotoxic; hit rate 2% among 360,000
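Knockdown cells (IDH1KD HT-1080) received compounds 2 h after plating at 750 cells/well and were kept 48 h at 37 °C in 5% FBS RPMI. A CellTiter-Glo luminescence read gave % activity for curve fitting.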
IL-1B inflam inh: qHTS for Inhibitors of Inflammasome Signaling: IL-1-beta AlphaLISA Primary Screen | THP-1 LPS/ATP IL-1B secretion, AlphaLISA, 16 h; hits give low values | activity change, % at 57.5 µM | hit rate 4.7% among 360,000 | AID 743279, 2014; in the data active = activity change below about -50%; inconclusive = mostly about -30% to -49%
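THP-1 cells pretreated 1 hr with compounds (up to 57.5 uM final), then stimulated with LPS (250 ng/mL final) plus ATP (1.25 mM final); secreted IL-1B measured by AlphaLISA after 16 hr, decreased signal indicating inhibition.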
HT1080-NT tox: qHTS for induction of synthetic lethality in tumor cells producing 2HG: qHTS for the HT-1080-NT fibrosarcoma cell line; HT-1080-NT fibrosarcoma viability, CellTiter-Glo ATP luminescence, 48 h; Potency, µM (top dose mostly 46.1 µM), most hits filed as cytotoxic; hit rate 1.6% among 360,000;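 also: NT is the 2HG producing partner of a matched IDH1 knockdown line; nearly all actives have a fitted effect of over 55% in size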
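Toxicity toward the 2HG-producing NT line was scored as %Activity, normalised to DMSO and no-cell wells, from CellTiter-Glo luminescence after 48 hours' treatment.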
DT40 TDP1 CPT: qHTS for Inhibitors of human tyrosyl-DNA phosphodiesterase 1 (TDP1): qHTS in cells in presence of CPT | chicken DT40 Tdp1-/-;hTDP1 cells + 20 nM CPT, ATP luminescence, 48 h | Potency, µM (titrated, usually from 46.2 µM), hits mostly inhibitors | hit rate 12% among 420,000 | AID 686979, 2013; also: nearly all actives have a fitted effect of over 55% in size
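Cell growth measured by CellTiter-Glo luminescence after a minimum 48 h, 37 C compound exposure with 20 nM CPT in Tdp1-knockout DT40 cells stably expressing hTDP1, seeded 400/well; qHTS titration format.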
DT40 TDP1 no CPT: qHTS for Inhibitors of human tyrosyl-DNA phosphodiesterase 1 (TDP1): qHTS in cells in absence of CPT; DT40 Tdp1-/- hTDP1 cells, no CPT, ATP luminescence, 48 h; Potency, µM (highest dose often 46.2 µM), most hits filed as inhibitors; hit rate 15% among 420,000; AID 686978, 2013; also: nearly all actives have a fitted effect of over 55% in size
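Growth of hTDP1-complemented DT40 Tdp1-knockout cells is measured by ATP luminescence after at least 48 hr compound exposure at 37 °C, with DMSO substituting for the 20 nM CPT used in the parallel screen.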
Hits are given with their value; . = inactive; ? = inconclusive; / = no result given; ! = not active in a repeat. Unless noted, calls follow the shape of the dose curve; as a rule, active = well fitted curve in the direction sought with a large enough effect; inconclusive = small, poorly fitted or top-dose-only effect, or another doubt; inactive = no such curve, though single readings can be large; an effect the other way counts as inactive or inconclusive.

SMILES | ELG1 repair inh | HT1080 IDH1KD tx | IL-1B inflam inh | HT1080-NT tox | DT40 TDP1 CPT | DT40 TDP1 no CPT
CCOc1ccc(-n2c(N)c(C(=O)NCc3ccco3)c3nc4ccccc4nc32)cc1 | . | ? | -96 | ? | 21µM | 18µM
Cc1c(Cc2ccccc2)c(=O)oc2c(O)c(O)ccc12 | . | . | . | . | . | ?
Cn1c(NCc2cccnc2)nc2cc(-c3cccc(C(F)(F)F)c3)sc2c1=O | / | . | . | . | ? | ?
CN(CCC#N)C(=O)COC(=O)c1nn(-c2ccccc2)c(=O)c2ccccc12 | . | . | . | . | . | .
Cc1ccc(OCC(=O)Nc2ccc3nc(SCC(=O)N4CCOCC4)sc3c2)cc1 | / | / | / | / | ? | 21µM
COc1ccc(CNC(=O)c2cnc(N3CCCC3)nc2C)c(OC)c1 | / | / | / | / | . | .
FC(F)(F)c1cccc(NCc2n[nH]c(=S)n2C2CCCCC2)c1 | . | . | . | . | ? | 13µM
CCOC(=O)N1CCC(n2c(SCC(=O)N3CCC(C)CC3)nc3ccccc3c2=O)CC1 | ? | . | ? | . | 16.4µM | ?
CCn1c(CNC(=O)C23CC4CC(CC(C4)C2)C3)nnc1SCC(=O)Nc1ccc(F)cc1 | / | / | / | / | ? | .
O[C@@H]1CN(CC2CCCCC2)[C@@H](c2ccccc2)C[C@H]1n1cc(-c2ccc(F)cc2)nn1 | / | ? | . | ? | ? | ?
CCc1c(C)sc(NC(=O)Cn2nc(C)c([N+](=O)[O-])c2C)c1C(N)=O | . | . | . | . | ? | ?
O=C(c1ccc([N+](=O)[O-])cc1)N(Cc1cccs1)C1CCS(=O)(=O)C1 (centres undefined) | . | . | . | . | . | .
CCn1c(=O)cc(OCC(=O)N2CCN(c3ccc(C(C)=O)cc3)CC2)c2ccccc21 | / | / | / | / | . | .
COc1cccc(CCNC(=O)c2ccc(OC)c(OC3CCN(C(C)C)CC3)c2)c1 | . | . | . | . | . | .
CCOCCc1nn2c(=O)cc(COC(=O)c3ccc(NC(=O)c4ccc(F)cc4)cc3)nc2s1 | / | / | / | / | . | .
COc1ccc(OC)c(CNS(=O)(=O)c2cc(-c3cc(C)no3)ccc2OC)c1 | . | . | . | . | . | .
O=C(Cn1ccn(-c2ccc(F)c(F)c2)c(=O)c1=O)Nc1ccccc1F | / | / | / | / | . | .
O=S1(=O)CCO[C@H]2Cc3ccccc3[C@H]2N1Cc1cccc(F)c1 | . | . | . | . | 20.6µM! | .
CCCCN1C(=O)C(=O)N(CC(=O)N2N=C3/C(=C/c4ccco4)CCCC3C2c2ccco2)C1=O (centres undefined) | ? | . | . | . | . | .
CCn1c(SCC(=O)NC2CCCC2)nc2c(c1=O)SCC2 | / | . | . | . | . | .
Cc1cc(=O)n2[nH]c(NC(=O)c3cccc(Cl)c3)nc2n1 | / | / | / | / | . | ?
Cc1ccccc1OCC(=O)Nc1ccccc1-c1ccccc1NC(=O)COc1ccccc1C | . | . | . | . | ? | 15µM
COC(=O)c1[nH]c2c(c1C)C(=O)CC(c1ccc(OC)c(OC)c1)C2 (centres undefined) | ? | . | . | . | ? | .
COc1ccc(NC(=O)N2CCC(CN3CCCC3)CC2)c(OC)c1 | / | / | / | / | . | .
CCCCn1cc(S(=O)(=O)c2ccc(OC)cc2)c(=O)c2cc(F)c(N3CCCC3)cc21 | / | / | / | / | 12µM | 10µM
SMILES | ELG1 repair inh | HT1080 IDH1KD tx | IL-1B inflam inh | HT1080-NT tox | DT40 TDP1 CPT | DT40 TDP1 no CPT
COc1ccc(C2=C/C(=C\c3ccc(OC(C)=O)cc3)C(=O)O2)cc1 | . | . | . | . | . | .
CC(C)(C)NC(=O)CC1C[C@H](C(=O)N2CCOCC2)[C@@]2(C)c3[nH]c4ccccc4c3CCN2C1=O (some centres undefined) | . | . | . | . | . | .
COc1ccc(-n2c(C)c(C)c3c(N)ncnc32)cc1 | 10.3µM | . | . | . | ? | ?
COc1ccc(Cc2nc3c4c(ncn3n2)Oc2c(ccc3ccccc23)C4c2ccc(OC)c(OC)c2)cc1 (centres undefined) | . | . | . | . | . | ?
CCn1nnnc1-c1ccc(OC)c(S(=O)(=O)Nc2ccccc2OC)c1 | / | . | . | . | . | .
O=C1CC(=O)N(C2CCCCC2)C(=O)N1c1ccccc1S(=O)(=O)Oc1ccccc1 | / | . | . | . | . | .
CCCCn1c(=NC(C)=O)c(C#N)cc2c(=O)n3cccc(C)c3nc21 | / | . | . | . | . | 18µM
O=C(O)CC1CCC(=C(Cl)Cl)C1 (centres undefined) | ? | ? | -74 | ? | 1µM | 2.9µM
COc1cccc(C(=O)N/N=C(\C)CC(=O)Nc2ccc(N(C)C)cc2)c1 | . | . | -88.7 | ? | . | .
O=c1cc(-c2ccccc2O)oc2c(O)c(O)ccc12 | / | / | / | / | 23.7µM | 29.9µM
Cc1cc(C(=O)NNC(=O)Cc2ccc(Cl)cc2)c(C)o1 | . | . | . | . | . | .
O=C(NC(NNc1ccc([N+](=O)[O-])cc1)(C(F)(F)F)C(F)(F)F)c1ccc(Cl)cc1 | . | ? | ? | . | ? | 29µM
Cc1ccc(-n2ncc(C(=O)NCc3ccco3)c2C2CCN(C(=O)OC(C)(C)C)CC2)cc1 | / | / | / | / | 18µM | 18µM
Cc1ccc(Nc2nc(N)nc(CSc3nc4ccccc4s3)n2)cc1 | ? | ? | -70 | ? | ? | ?
Cc1cccc(Nc2nc(C)nc3c2oc2ccccc23)c1 | ? | . | . | . | 16µM | ?
CCCCCc1c(-c2cccc(Cl)c2)ncn1CCc1ccccc1OC | / | . | . | . | 23µM | 23µM
